Compounds without any hit were thinned out: in the full panel of roughly 83,000, 20% have a hit.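 Method: cells in 96-well plates; compound added at one concentration; 48 h incubation; percent growth measured; values under 10 scored active.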 A number with no mark means an inactive call. Activity calls are given as the source filed them.

The first assay deals with TK-10 renal. Briefly: NCI-60 one-dose screen, 48 h (100 = growth as untreated, 0 = no growth, -100 = all killed). The note with it: 10 µM unless noted.
In the case of `COc1ccc(NC(=O)c2sc3c(=O)[nH]c(C(F)(F)F)nc3c2C)cc1`, the growth was 104%.
Still for that read-out and setting: for `O=C(Nc1cccc(Cl)c1)Nc1ccccc1Cl` the value was 88.5%; for `NC(=O)N/N=C\c1ccc([N+](=O)[O-])o1`, 113%.
For `CCN(CC)Cc1cc(Nc2ccnc3ccc(OC)cc23)ccc1O`, the growth is 49.6%.
On to `CC(C)(C)c1nn(-c2ccccc2)c2c1C(=O)CSC(c1ccc3c(c1)OCO3)N2` (stereo not drawn), for which the growth is 103%.
Same read-out and setting: with `CN(C)N1C(=O)c2c(Cl)c(Cl)c(Cl)c(Cl)c2C1=O` the figure was 98%.
On the same count and under the same terms, for `O=c1c2cc(Cl)ccc2oc2ccc(OCCCCCN3CCCCC3)cc12` the value was 69.2%; for `C=CCOc1ccc2c(C)cc(=O)oc2c1`, 91.9%; for `O=C(CSc1nc2c(n1Nc1ccccc1)-c1ccccc1SC2)Nc1nccs1`, 120%.
The same measure, in the same setting: with `CCNC(=O)c1ccc2c(c1)nc(-c1ccc(Cl)cc1)n2-c1cc(C(C)(C)C)[nH]n1` the figure was 89.7%; with `CC(C)CC1NC(=O)C(CC(C)C)N(CO)C1=O` (stereo not drawn), 97.9%; with `CCn1c(=O)c(C(=O)NCCCO)c(O)c2ccccc21`, 180%.
In the case of `COc1cc(NCC(O)CN(CC(C)C)CC(C)C)c2ncccc2c1` (stereo not drawn), the growth is 113%.
`CC(=O)Nc1ccc(/C=N/N2CCCCCC2)cc1`: the growth is 114%.
As for `O=c1oc2ccccc2cc1-c1cc(-c2ccc(-c3cc(-c4cc5ccccc5oc4=O)nc(-c4cc5ccccc5oc4=O)c3)cc2)cc(-c2cc3ccccc3oc2=O)n1`, the growth was 129%.
In the case of `CCN(CC)c1ccc(/C=N/N=C(N)N)cc1`, the growth is 63.4%.
On the same count and under the same terms, for `Cc1ccc(C)c2c1SC1=NNC(Oc3ccc(Cl)cc3)=C(C#N)C(=N)N12` the value was 125%; for `CCOC(=O)C(Cc1ccccc1)n1c(O)c(/C=N/c2ncc(Cc3ccc(Cl)cc3Cl)s2)sc1=S` (stereo not drawn), 2.28% (active).
Same read-out and setting: with `COc1ccc(-c2cnc(-c3ccncc3-c3cccc(OC)c3)o2)cc1` the figure was 30.5%.
The same measure, in the same setting: with `Cc1ccc(OC2=C(C#N)C(=N)N3C(=NN2)Sc2c(C)ccc(C)c23)cc1` the figure was 129%; with `O=C(Nc1ccncc1)C(=O)c1cn(S(=O)(=O)c2cccc(Cl)c2F)c2ccccc12`, 112%; with `CN1C(=O)NC(Cc2c[nH]c3c(Cl)cccc23)C1=O` (stereo not drawn), 147%.
For `COc1ccc(C(=O)OC2C(OC3C(O)COC(O[C@H]4C[C@H]5[C@@H]6CC=C7C[C@@H](O)CC[C@]7(C)[C@H]6CC[C@]5(C)[C@H]4[C@H](C)C(=O)CCC(C)C)C3OC(C)=O)OCC(O)C2O)cc1` (stereo partly drawn), the growth is -20.1% (active).
The same measure, in the same setting: with `C[C@@H]1N=C(c2ccc3ccccc3c2)Nc2nc3ccccn3c2C1=O` the figure was 64.4%; with `O=[N+]([O-])c1ccc(N=Nc2c(NNc3ccc([N+](=O)[O-])cn3)cc(S(=O)(=O)O)c3ccccc23)nc1`, 88.4%; with `CS(=O)(=O)c1ccc(C(=O)N/N=C/c2ccccc2Cl)cc1`, 110%.
Same read-out and setting: with `CC1=C(O)C(=O)CC1` the figure was 111%; with `O=C(N/N=C/c1ccc([N+](=O)[O-])cc1)c1ccccc1Nc1ccnc(C(F)(F)F)c1`, 83.4%.
On the same count and under the same terms, with `Cc1ccc(C(CN(C)C)C(=O)c2ccccc2)cc1` (stereo not drawn) the figure was 44.8%; with `CN1CCC2(CC1)N=C(SCC(=O)Nc1cnc3ccccc3c1)C(c1ccc(Br)cc1)=N2`, 30.1%; with `Nc1c(C(=O)C[C@@H](N)CO)ccc2c1C(=O)CCO2`, 71.4%.
For `Cc1ccncc1NC=O`, the growth was 102%.
For `Cc1c2c(cc3c1[nH]c1ccccc13)C=NCC2`, the growth was 113%.
Same read-out and setting: for `O=S1(=O)NCCCN1CCNc1nccc(-c2c(-c3cccc(O)c3)nc3sccn23)n1` the value was 121%; for `CCc1c(C)c2ccc(O)c(-c3cc(-c4ccccc4)c(C#N)c(=O)[nH]3)c2oc1=O`, 124%.
As for `COc1ccc2nc3cc(Cl)ccc3c(NC(=O)CSc3ccc(Cl)cc3)c2c1`, the growth is -96.1% (active).
On to `C=CC(=O)N1CN(C(=O)C=C)CN(C(=O)C=C)C1`, for which the growth was -11.4% (active).
On to `CCCC(CCC)(C(N)=O)C(=O)O`, for which the growth is 115%.
Still for that read-out and setting: for `C=CCCCCOc1cccc(/C=C2\N=C3SCCCN3C2=O)c1` the value was 99.4%.

A further assay has as its system ACHN renal. The assay is described as above. To be noted: 10 µM unless noted.
For `COc1ccc(NC(=O)c2sc3c(=O)[nH]c(C(F)(F)F)nc3c2C)cc1`, the growth is 102%.
Still for that read-out and setting: with `O=C(Nc1cccc(Cl)c1)Nc1ccccc1Cl` the figure was 89.9%; with `NC(=O)N/N=C\c1ccc([N+](=O)[O-])o1`, 98.8%; with `CCN(CC)Cc1cc(Nc2ccnc3ccc(OC)cc23)ccc1O`, 35.1%.
As for `CC(C)(C)c1nn(-c2ccccc2)c2c1C(=O)CSC(c1ccc3c(c1)OCO3)N2` (stereo not drawn), the growth is 107%.
Still for that read-out and setting: for `CN(C)N1C(=O)c2c(Cl)c(Cl)c(Cl)c(Cl)c2C1=O` the value was 133%.
Same read-out and setting: for `O=c1c2cc(Cl)ccc2oc2ccc(OCCCCCN3CCCCC3)cc12` the value was 94.8%; for `C=CCOc1ccc2c(C)cc(=O)oc2c1`, 108%; for `O=C(CSc1nc2c(n1Nc1ccccc1)-c1ccccc1SC2)Nc1nccs1`, 95.2%.
The same measure, in the same setting: with `CCNC(=O)c1ccc2c(c1)nc(-c1ccc(Cl)cc1)n2-c1cc(C(C)(C)C)[nH]n1` the figure was 52%; with `CC(C)CC1NC(=O)C(CC(C)C)N(CO)C1=O` (stereo not drawn), 108%; with `CCn1c(=O)c(C(=O)NCCCO)c(O)c2ccccc21`, 102%.
Consider `COc1cc(NCC(O)CN(CC(C)C)CC(C)C)c2ncccc2c1` (stereo not drawn), for which the growth was 87.6%.
Regarding `CC(=O)Nc1ccc(/C=N/N2CCCCCC2)cc1`, the growth was 79.1%.
Same read-out and setting: with `O=c1oc2ccccc2cc1-c1cc(-c2ccc(-c3cc(-c4cc5ccccc5oc4=O)nc(-c4cc5ccccc5oc4=O)c3)cc2)cc(-c2cc3ccccc3oc2=O)n1` the figure was 100%; with `CCN(CC)c1ccc(/C=N/N=C(N)N)cc1`, 43.6%; with `Cc1ccc(C)c2c1SC1=NNC(Oc3ccc(Cl)cc3)=C(C#N)C(=N)N12`, 90.6%.
Still for that read-out and setting: for `CCOC(=O)C(Cc1ccccc1)n1c(O)c(/C=N/c2ncc(Cc3ccc(Cl)cc3Cl)s2)sc1=S` (stereo not drawn) the value was 3.38% (active); for `COc1ccc(-c2cnc(-c3ccncc3-c3cccc(OC)c3)o2)cc1`, 17.1%; for `Cc1ccc(OC2=C(C#N)C(=N)N3C(=NN2)Sc2c(C)ccc(C)c23)cc1`, 99%.
Take `O=C(Nc1ccncc1)C(=O)c1cn(S(=O)(=O)c2cccc(Cl)c2F)c2ccccc12`: the growth is 101%.
Same read-out and setting: for `CN1C(=O)NC(Cc2c[nH]c3c(Cl)cccc23)C1=O` (stereo not drawn) the value was 99.3%; for `COc1ccc(C(=O)OC2C(OC3C(O)COC(O[C@H]4C[C@H]5[C@@H]6CC=C7C[C@@H](O)CC[C@]7(C)[C@H]6CC[C@]5(C)[C@H]4[C@H](C)C(=O)CCC(C)C)C3OC(C)=O)OCC(O)C2O)cc1` (stereo partly drawn), 28.6%.
Same read-out and setting: for `C[C@@H]1N=C(c2ccc3ccccc3c2)Nc2nc3ccccn3c2C1=O` the value was 55.4%.
On to `O=[N+]([O-])c1ccc(N=Nc2c(NNc3ccc([N+](=O)[O-])cn3)cc(S(=O)(=O)O)c3ccccc23)nc1`, for which the growth is 57.4%.
With `CS(=O)(=O)c1ccc(C(=O)N/N=C/c2ccccc2Cl)cc1`, the growth is 108%.
On to `CC1=C(O)C(=O)CC1`, for which the growth is 111%.
As for `O=C(N/N=C/c1ccc([N+](=O)[O-])cc1)c1ccccc1Nc1ccnc(C(F)(F)F)c1`, the growth is 82.6%.
Same read-out and setting: for `Cc1ccc(C(CN(C)C)C(=O)c2ccccc2)cc1` (stereo not drawn) the value was -2.93% (active).
Still for that read-out and setting: for `CN1CCC2(CC1)N=C(SCC(=O)Nc1cnc3ccccc3c1)C(c1ccc(Br)cc1)=N2` the value was 5.39% (active); for `Nc1c(C(=O)C[C@@H](N)CO)ccc2c1C(=O)CCO2`, 45.6%; for `Cc1ccncc1NC=O`, 115%.
`Cc1c2c(cc3c1[nH]c1ccccc13)C=NCC2`: the growth was 96.9%.
As to `O=S1(=O)NCCCN1CCNc1nccc(-c2c(-c3cccc(O)c3)nc3sccn23)n1`, the growth is 50.5%.
Same read-out and setting: with `CCc1c(C)c2ccc(O)c(-c3cc(-c4ccccc4)c(C#N)c(=O)[nH]3)c2oc1=O` the figure was 103%; with `COc1ccc2nc3cc(Cl)ccc3c(NC(=O)CSc3ccc(Cl)cc3)c2c1`, -94.6% (active); with `C=CC(=O)N1CN(C(=O)C=C)CN(C(=O)C=C)C1`, 22.4%.
On the same count and under the same terms, with `CCCC(CCC)(C(N)=O)C(=O)O` the figure was 103%.
On the same count and under the same terms, for `C=CCCCCOc1cccc(/C=C2\N=C3SCCCN3C2=O)c1` the value was 99.2%.

The values above are taken from PubChem BioAssay (NCI).
